Values joined by “and” are separate entries in the source; they are usually repeats but may differ in a detail not shown here. Equal values may be shown once. For some of these results: Measured potencies and affinities stand elsewhere. Some structures have more than one record in an assay (separate samples or runs), and their calls can disagree. Active and inactive are the calls of the source. Rule as the data show it, unless noted: active = parasite load remaining mostly below about 12% (no sharp cut-off); inactive = mostly above about 10%.
How the values were obtained:
[1] = polyglutamine-triggered caspase-3 activation inhibitors, cell-based (AID 1583); details: polyglutamine-induced caspase-3 activation, cell assay; stronger effect = higher value;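 tested at 10 µM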
[2] = suppressors of polyQ aggregation in yeast, 75Q-TubU reporter (AID 1593); details: Yeast 75Q polyglutamine aggregation reporter
[3] = rescue of polyQ-huntingtin neuronal dysfunction in worms, whole organism, C. elegans mechanosensory neurons, N-terminal huntingtin (AID 1599); details: touch response, stronger effect = higher value
[4] = inhibitors of mitochondrial cytochrome c release, biochemical, purified mitochondria (AID 1603); details: stronger effect = lower value;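 also: mouse liver mitochondria challenged with calcium chloride; signal normalized to the plate average as 100%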
[5] = inhibitors of polyQ protein aggregation (AID 1604); details: polyglutamine-induced protein aggregation inhibition assay; stronger effect = higher value; tested at 2.5 µM
[6] = enhancers of glutamate uptake in motor neurons, MN-1 cell line (AID 1612); details: MN-1 motor neuron cells, stronger effect = higher value;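 also: tested at 1 µM final; 0% = mean of DMSO vehicle wells on each plate; positive means more glutamate uptake than control and negative means less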
[7] = reducers of polyQ inclusions in PC12 cells, cell-based, NGF-treated PC12, GFPQ80 (AID 1614); details: PC12 NGF-treated GFP-polyQ80 inclusion reduction;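 also: lower means fewer inclusions and 0 means no inclusions at all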
[8] = suppressors of polyglutamine aggregation in yeast, 75Q-TubH (AID 1616); details: S. cerevisiae 75Q-TubH polyglutamine aggregation suppression; stronger effect = higher value
[9] = liver-stage malaria parasite growth inhibition, primary screen, cell-based, HepG2, luciferase luminescence, HepG2 viability (AID 624349);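 also: 100% = mean of DMSO negative control wells on the same plate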; details: P. berghei liver stage in HepG2, luciferase luminescence, concentration not given here; parasite load remaining: stronger effect = lower value; viability: measured here: HepG2 viability without parasites
[10] = differential killing of epithelial or mesenchymal cells, primary screen, imaging, PC-3E GFP, TEM4-18 mCherry, co-culture (AID 1345086;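 active = compounds killing one labelled cell type while sparing the other, by normalised counts and ratio limits, not self-fluorescent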;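 as to all read-outs here: cells exposed to compound for 72 h before imaging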;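 as to red/green cell ratio (normalised): normalised mesenchymal count divided by normalised epithelial count so high means epithelial killing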); details: imaging cell counts, at 1 µM; for red/green cell ratio (normalised): actives lie on both sides, counts scaled to control wells, 1 = unselective
[11] = sensitizers of A549 cells to miR-34 induction, primary screen, imaging, A549 dox-inducible miR-34, nuclei and caspase counts (AID 1347080;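 active = compounds whose cell count with miR-34 switched on is under 0.7 times the count with it off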); details: A549 miR-34 inducible, Hoechst nuclei count, 48 h
[12] = system: Hepatitis C virus NS3 helicase; test: HCV NS3 helicase inhibitors, primary screen, biochemical, fluorescence polarization, LOPAC1280 library (AID 687035; in the data active = inhibition above about 37%); details: Purified HCV NS3 helicase, Cy5-dT15 ssDNA binding fluorescence polarization; stronger effect = higher value; concentration not given here
[13] = Cy5 fluorescence quenching or enhancement artefacts, artefact control for HCV NS3 helicase inhibitor project, biochemical, LOPAC1280 (AID 687037; call rule not given here); details: Cy5-DNA-NS3h complex fluorescence interference counterscreen
[14] = viability rescue of complex I mutant cybrids, primary screen, cell-based, galactose medium, ATP luminescence (AID 1645843;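 active = z-score of at least 1.8 in each of two replicates, scored against plate mean and spread of sample wells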;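 also: positive z means more ATP and so rescue of galactose-driven cybrid death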); details: complex I mutant cybrid cells, 72 h, stronger effect = higher value
[15] = measured here: epithelial PC-3E GFP cell survival
[16] = measured here: mesenchymal TEM4-18 mCherry cell survival
[17] = stronger effect = lower value, cell number ratio, induced over uninduced
[18] = measured here: relative caspase fold change +Dox/-Dox
[19] = measured here: total cells with miR-34 induction, stronger effect = lower value
[20] = measured here: total cells without miR-34 induction

| Structure (SMILES) | inhibition [1] | score [2] | rescue above control [3] | cytochrome c release ratio [4] | inhibition of aggregation [5] | glutamate uptake change [6] | inclusion score [7] | aggregation suppression score [8] | parasite load remaining [9] | viability [9] | red/green cell ratio (normalised) [10] | normalised cell number [10, 15] | normalised cell number [10, 16] | fold change [11, 17] | fold change [11, 18] | cell count [11, 19] | cell count [11, 20] | inhibition [12] | fluorescence ratio (interference) [13] | z-score [14] |
| --- | --- | --- | --- | --- | --- | --- | --- | --- | --- | --- | --- | --- | --- | --- | --- | --- | --- | --- | --- | --- |
| CC1(C)O[C@@H]2CC3C4CCC5=CC(=O)C=C[C@]5(C)[C@@]4(F)[C@@H](O)C[C@]3(C)[C@]2(C(=O)CO)O1 (some centres not stated) | 7.99% | 0.99 | -3.95 | 1.15 | 85.2% | 20.7% | 2 | 1.19 | 187% (inactive) and 62.4% (inactive) | 64.4% and 84.9% | 1.43 (inactive) | 0.86 | 1.23 | 0.787 (inactive) | 3.14 | 6650 | 8440 | – | – | – |
| CC(=O)[C@H]1CCC2C3C[C@H](C)C4=CC(=O)CC[C@]4(C)C3[C@@H](O)C[C@@]21C (some centres not stated) | -9.54% | 0.84 | 5.72 | 0.58 | 53.9% | 24.3% | – | 0.683 | 75.8% (inactive) and 64.6% (inactive) | 70.5% and 91.2% | 1.01 (inactive) | 1.12 | 1.13 | 0.946 (inactive) | 2.37 | 8730 | 9220 | – | – | – |
| C[C@]12CCC3c4ccc(O)cc4CCC3C1CC[C@@H]2OC(=O)CCC1CCCC1 (some centres not stated) | 30.9% | -0.35 | -0.57 | 0.97 | 94.4% | -6.63% | – | 0.396 | 77.3% (inactive) and 37.9% (inactive) | 74.2% and 90.6% | 1.54 (inactive) | 0.83 | 1.27 | 1 (inactive) | 1.31 | 11300 | 11300 | – | – | – |
| CC[C@H]1CN2CCc3cc(OC)c(OC)cc3C2C[C@@H]1CC1NCCc2cc(OC)c(OC)cc21 (some centres not stated) | 43.8% | 1.69 | -0.41 | 1.03 | 67.5% | -39.3% | – | 1.03 | -0.06% (active) and -0.06% (inactive) | 69.1% and 43.7% | 0.69 (inactive) | 0.22 | 0.15 | 1.07 (inactive) | 1.51 | 2470 | 2320 | – | – | – |
| NC(N)=N/N=C\c1c(Cl)cccc1Cl | -8.15% | 1.22 | -12.2 | 1.41 | 61% | 33.9% | 2 | 0.91 | 56% (inactive) and 40.7% (inactive) | 69.3% and 86.4% | 1.13 (inactive) | 1.05 | 1.18 | 0.816 (inactive) | 0.826 | 8780 | 10800 | 0% (inactive) | 1 (inactive) | – |
| C#C[C@]1(O)CCC2C3CCC4=Cc5oncc5C[C@]4(C)C3CC[C@@]21C (some centres not stated) | 10.9% | 1.04 | 5.61 | 1.19 | 69.1% | -6.15% | – | 0.874 | 83.8% (inactive) and 19.9% (inactive) | 69% and 89.7% | 1.05 (inactive) | 1.19 | 1.26 | 0.952 (inactive) | 2.2 | 9590 | 10100 | – | – | – |
| C[C@H](CCC(=O)O)[C@H]1CCC2C3C(CC[C@@]21C)[C@@]1(C)CC[C@@H](O)C[C@H]1C[C@@H]3O (some centres not stated) | 20.5% | -0.02 | 3.58 | 1.17 | 66.7% | -4.34% | 2 | 0.256 | 50.6% (inactive) and 45.5% (inactive) | 77.3% and 94.5% | 1.02 (inactive) | 1.05 | 1.08 | 0.898 (inactive) | 1.12 | 11500 | 12900 | – | – | – |
| CC1(C)C2CC[C@]3(C)C(C(=O)C=C4[C@@H]5C[C@@](C)(C(=O)O)CC[C@]5(C)CC[C@]43C)[C@@]2(C)CC[C@@H]1OC(=O)CCC(=O)O (some centres not stated) | 59.3% | 2.57 | -3.48 | 3.47 | 66.7% | -2.75% | – | 1.68 | 124% (inactive) and 24.9% (inactive) | 99.6% and 85.2% | 0.99 (inactive) | 1.01 | 1 | 0.887 (inactive) | 2.9 | 10800 | 12200 | – | – | – |
| CCCCCCCCCCCCC[N+](C)(C)Cc1ccccc1 | 73.1% | -0.05 | 0 | 5.81 | 25% | 18.1% | – | -0.017 | 85.2% (inactive) and -0.62% (inactive) | 75.6% and 58.8% | 0.62 (inactive) | 0.83 | 0.51 | 0.898 (inactive) | 1.61 | 74.5 | 83 | – | – | – |
| CC(=O)OCC(=O)[C@@]1(O)CCC2C3CCC4=CC(=O)CC[C@]4(C)C3C(=O)C[C@@]21C (some centres not stated) | -3.61% | 1.04 | -2.34 | 0.91 | 69.7% | -1.1% | 2 | 0.738 | 120% (inactive) and 65.9% (inactive) | 67.1% and 90.7% | 1.08 (inactive) | 1.08 | 1.17 | 0.911 (inactive) | 0.583 | 11400 | 12500 | – | – | – |
| CO/N=C(/C(=O)NC1C(=O)N2C(C(=O)O)=C(COC(N)=O)CSC12)c1ccco1 (configuration not stated) | 8.13% | 1.48 | -9.55 | 1.1 | 28.8% | 14.5% | 2 | 1.29 | 180% (inactive) and 36.7% (inactive) | 72.5% and 86.1% | 0.94 (inactive) | 1.04 | 0.97 | 0.899 (inactive) | 3.3 | 11600 | 12900 | – | – | – |
| C=C[C@H]1CN2CC[C@H]1C[C@@H]2[C@H](O)c1ccnc2ccc(OC)cc12 | -2.2% | 1.5 | -7.29 | 0.97 | 9.09% | 13.1% | – | 1.58 | 68.2% (inactive) and 15.1% (active) | 72.3% and 81.3% | 1.16 (inactive) | 1.05 | 1.21 | 0.948 (inactive) | 2.86 | 10900 | 11500 | – | – | – |
| C[C@]12CCC(=O)C=C1CCC1C2C(=O)C[C@@]2(C)C1CC[C@]2(O)C(=O)CO (some centres not stated) | – | – | – | – | – | – | – | – | – | – | 0.7 (inactive) | 1.3 | 0.91 | 0.915 (inactive) | 1.12 | 9120 | 9960 | – | – | 0.345 (inactive) |
| CC12CCC(=O)C=C1CCC1C2[C@@H](O)CC2(C)C1CC[C@]2(O)C(=O)COP(=O)(O)O (some centres not stated) | -6.16% | 1.65 | -3.35 | 1.1 | 44.7% | 26.3% | 2 | 1.46 | 75.6% (inactive) | 91.2% | 0.95 (inactive) | 1.05 | 0.99 | 0.789 (inactive) | 1.68 | 7430 | 9410 | – | – | – |
| C[N+]1(C)C2CC[C@H]1CC(OC(=O)C(O)c1ccccc1)C2 (some centres not stated) | 5.29% | 1.53 | 12.1 | 0.9 | 65.1% | -16.5% | 2 | 1.36 | 95.8% (inactive) and 69.2% (inactive) | 75.7% and 100% | 0.83 (inactive) | 1.16 | 0.97 | 0.874 (inactive) | 1.28 | 10300 | 11800 | – | – | – |
| CC(=O)[C@H]1CCC2C3CCC4=CC(=O)CC[C@]4(C)C3CC[C@@]21C (some centres not stated) | 41.6% | 0.59 | 3.59 | 1.24 | 84.5% | -1.48% | – | 0.333 | 49.3% (inactive) and 27.2% (inactive) | 66.1% and 99.4% | 0.96 (inactive) | 1.15 | 1.11 | 0.856 (inactive) | 1.4 | 9840 | 11500 | – | – | – |
| C[C@H]1O[C@@H](O[C@H]2[C@@H](O)C[C@H](O[C@H]3[C@@H](O)C[C@H](O[C@H]4CC[C@]5(C)C6C[C@@H](O)[C@]7(C)[C@@H](C8=CC(=O)OC8)CC[C@]7(O)C6CC[C@@H]5C4)O[C@@H]3C)O[C@@H]2C)C[C@H](O)[C@@H]1O (some centres not stated) | 80% | 1.17 | 0 | 0.9 | 88.9% | -3.95% | 1.5 | 1.34 | 1.4% (inactive) and 1.3% (inactive) | 36.1% and 54.9% | 0.68 (inactive) | 1.14 | 0.77 | 0.434 (active) | 2.23 | 193 | 445 | – | – | – |
| Nc1ccn(C2O[C@H](CO)[C@@H](O)[C@@H]2O)c(=O)n1 (some centres not stated) | 26% | 1.28 | 1.26 | 1.03 | 77.5% | -13.5% | – | 1.27 | 129% (inactive) and 95.7% (inactive) | 74% and 95.8% | 1.61 (inactive) | 0.27 | 0.43 | 0.952 (inactive) | 1.13 | 1930 | 2030 | – | – | – |
| CN1CCN(CCC=C2c3ccccc3Sc3ccc(S(=O)(=O)N(C)C)cc32)CC1 | 35.1% | 0.75 | 18.8 | 2.01 | 76% | -21.1% | – | 0.481 | 192% (inactive) and 47.1% (inactive) | 71.3% and 85.4% | 1.07 (inactive) | 0.83 | 0.89 | 0.878 (inactive) | 3.25 | 9700 | 11100 | – | – | – |
| CCCCC(=O)O[C@H]1CCC2C3CCc4cc(O)ccc4C3CC[C@@]21C (some centres not stated) | 15.8% | -2.02 | 17.4 | 1.02 | 26.4% | 19.7% | – | 0.271 | 83% (inactive) and 44.1% (inactive) | 74.5% and 87.8% | 0.95 (inactive) | 0.89 | 0.84 | 0.938 (inactive) | 1.71 | 10200 | 10900 | – | – | – |

From PubChem BioAssay
